# Laboratory results: PubChem BioAssay AID1159580 (chemical genetic matrix, 2015)
# Among all 5,500 compounds or so, about 2,000 (36%) were called active. Another 18% or so got no clear call; they are omitted. This is one part of the list. Unmarked numbers belong to inactive results. No stated cut-off is given here; in the data, active means normalized growth mostly below about 0.91 (no sharp cut-off); inconclusive means no clear call, values can overlap the other calls; inactive means mostly above about 0.92.
# Experiment: chemical genetic growth profiling, strain panel (AID 1159580);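 further: tested at 20 µM; growth read once vehicle control cultures reached saturation at 30 °C; 1 = growth at the plate median or of vehicle wells; lower values mean less growth of the strain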
# Conditions: S. cerevisiae deletion strains, growth OD
smiles,measurement,setting,value
O=C(CCn1c(=O)oc2ccccc21)Sc1ccc(C(F)(F)F)cc1,normalized growth,"locus YAR019C, strain CDC15, active compounds read low",0.931
same,normalized growth,"locus YBL105C, strain PKC1, active compounds read low",0.962
same,normalized growth,"locus YBR135W, strain CKS1, active compounds read low",0.957
same,normalized growth,"locus YBR136W, strain MEC1, active compounds read low",0.941
same,normalized growth,"locus YBR160W, strain CDC28, active compounds read low",0.951
same,normalized growth,"locus YDL017W, strain CDC7, active compounds read low",0.967
same,normalized growth,"locus YDL028C, strain MPS1, active compounds read low",0.925
same,normalized growth,"locus YDL101C, strain DUN1, active compounds read low",0.975
same,normalized growth,"locus YDL108W, strain KIN28, active compounds read low",0.94
same,normalized growth,"locus YDL132W, strain cdc53, active compounds read low",0.965
same,normalized growth,"locus YDL214C, strain PRR2, active compounds read low",0.793
same,normalized growth,"locus YDR052C, strain DBF4, active compounds read low",0.961
same,normalized growth,"locus YDR054C, strain cdc34, active compounds read low",0.936
same,normalized growth,"locus YDR226W, strain ADK1, active compounds read low",0.951
same,normalized growth,"locus YDR477W, strain SNF1, active compounds read low",0.742
same,normalized growth,"locus YER123W, strain YCK3, active compounds read low",0.677
same,normalized growth,"locus YER133W, strain GLC7, active compounds read low",0.876
same,normalized growth,"locus YFL009W, strain cdc4, active compounds read low",0.917
same,normalized growth,"locus YFL029C, strain CAK1, active compounds read low",0.937
same,normalized growth,"locus YFR003C, strain YPI1, active compounds read low",0.97
same,normalized growth,"locus YFR019W, strain FAB1, active compounds read low",0.942
same,normalized growth,"locus YFR028C, strain CDC14, active compounds read low",0.958
same,normalized growth,"locus YGR040W, strain KSS1, active compounds read low",0.7
same,normalized growth,"locus YGR052W, strain FMP48, active compounds read low",0.774
same,normalized growth,"locus YGR092W, strain DBF2, active compounds read low",0.473 (active)
same,normalized growth,"locus YHR030C, strain SLT2, active compounds read low",0.318 (active)
same,normalized growth,"locus YHR079C, strain IRE1, active compounds read low",0.479 (active)
same,normalized growth,"locus YHR082C, strain KSP1, active compounds read low",0.781
same,normalized growth,"locus YHR205W, strain SCH9, active compounds read low",0.792
same,normalized growth,"locus YIL147C, strain SLN1, active compounds read low",0.935
same,normalized growth,"locus YJL095W, strain BCK1, active compounds read low",0.838
same,normalized growth,"locus YJL128C, strain PBS2, active compounds read low",0.929
same,normalized growth,"locus YJL157C, strain FAR1, active compounds read low",0.703
same,normalized growth,"locus YJR016C, strain ILV3, active compounds read low",0.966
same,normalized growth,"locus YJR066W, strain TOR1 (second series), active compounds read low",0.418 (active)
same,normalized growth,"locus YJR066W, strain TOR1, active compounds read low",0.587
same,normalized growth,"locus YKL048C, strain ELM1, active compounds read low",0.897
same,normalized growth,"locus YKL067W, strain YNK1, active compounds read low",0.779
same,normalized growth,"locus YKL101W, strain HSL1, active compounds read low",0.834
same,normalized growth,"locus YKL193C, strain SDS22, active compounds read low",0.955
same,normalized growth,"locus YKL203C, strain TOR2, active compounds read low",0.937
same,normalized growth,"locus YLR113W, strain HOG1, active compounds read low",0.848 (active)
same,normalized growth,"locus YLR133W, strain CKI1, active compounds read low",0.779
same,normalized growth,"locus YLR403W, strain SFP1, active compounds read low",0.799
same,normalized growth,"locus YML070W, strain DAK1, active compounds read low",0.879
same,normalized growth,"locus YMR001C, strain CDC5, active compounds read low",0.938
same,normalized growth,"locus YMR205C, strain PFK2 (second series), active compounds read low",0.882
same,normalized growth,"locus YMR277W, strain FCP1, active compounds read low",0.919
same,normalized growth,"locus YNL006W, strain LST8, active compounds read low",0.954
same,normalized growth,"locus YNL020C, strain ARK1, active compounds read low",0.783
same,normalized growth,"locus YNL161W, strain CBK1, active compounds read low",0.962
same,normalized growth,"locus YNL183C, strain NPR1, active compounds read low",0.778
same,normalized growth,"locus YNL207W, strain RIO2, active compounds read low",0.949
same,normalized growth,"locus YNL222W, strain SSU72, active compounds read low",0.935
same,normalized growth,"locus YNL307C, strain MCK1 (second series), active compounds read low",0.557 (active)
same,normalized growth,"locus YOL078W, strain AVO1, active compounds read low",0.951
same,normalized growth,"locus YOL136C, strain PFK27, active compounds read low",0.851
same,normalized growth,"locus YOR061W, strain CKA2, active compounds read low",0.607 (active)
same,normalized growth,"locus YOR119C, strain RIO1, active compounds read low",0.922
same,normalized growth,"locus YOR329C, strain SCD5, active compounds read low",0.965
same,normalized growth,"locus YPL031C, strain PHO85, active compounds read low",0.732
same,normalized growth,"locus YPL153C, strain RAD53, active compounds read low",0.552 (active)
same,normalized growth,"locus YPL204W, strain HRR25, active compounds read low",0.813
same,normalized growth,"locus YPL209C, strain IPL1, active compounds read low",0.971
same,normalized growth,"locus YPL256C, strain CLN2, active compounds read low",0.83 (active)
same,normalized growth,"locus YPR025C, strain CCL1, active compounds read low",0.956
same,normalized growth,"locus YPR106W, strain ISR1, active compounds read low",0.956
same,normalized growth,"locus YPR111W, strain DBF20, active compounds read low",0.93
same,normalized growth,"strain NNK1, active compounds read low",0.96
same,normalized growth,"strain TSCII, active compounds read low",0.931
